27 compounds from PubChem BioAssay can be followed below.

The nature of test [1]: P. berghei load reduction in hepatocytes – cell-based, HepG2, luciferase luminescence, HepG2 viability, primary screen (AID 624349; in the data active = parasite load remaining mostly below about 12%, no sharp cut-off; inactive = mostly above about 10%;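 also: 100% = mean of DMSO negative control wells on the same plate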). The note with it: P. berghei liver stage in HepG2, luciferase luminescence, concentration not given here; parasite load remaining: stronger effect = lower value; viability: measured here: HepG2 viability without parasites.
Test [2] concerns Neuropilin-2 / VEGF-C interaction (human). Briefly: small molecules blocking Neuropilin-2/VEGF-C interaction – biochemical, microplate binding format, z-score (AID 743281). The note with it: microplate NRP2/VEGF-C binding assay; stronger effect = lower value.
Test [3] concerns Aerobactin synthetase IucA (Klebsiella pneumoniae). Nature of the test: inhibition of K. pneumoniae IucA enzyme – biochemical, Tocris library, absorbance (AID 1345561).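 Also: 100% = enzyme without compound and 0% = no enzyme.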 The note with it: purified IucA enzyme assay, absorbance (OD) read-out; stronger effect = lower value;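 tested at 8 µM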.
Test [4] concerns the target ATP-dependent translocase ABCB1 (Homo sapiens) (UniProt P08183). Briefly: P-glycoprotein substrate transport blockade – cell-based (AID 377; in the data active = fluorescence slope change above about 50%). As to conditions: MDR1-expressing cells, fluorescent substrate accumulation slope; stronger effect = higher value; concentration not given here.
Test [5] can be described thus: viability loss in pontine glioma line – cell-based, SU-DIPG-XIII, MIPE5.0, CellTiter-Glo, qHTS, dose response (AID 1347064; cut-off not given, nearly all actives have AC50 up to about 23 µM;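 as to AC50: cells exposed to compound for 48 hours before the viability read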). As to conditions: CellTiter-Glo ATP luminescence. (Cellular ATP, detected with luciferase, serves as a proxy for viable cell number.)
The nature of test [6]: viability loss in pontine glioma line – cell-based, SU-DIPG-IV, MIPE4.0, CellTiter-Glo, qHTS, dose response (AID 1347063; cut-off not given, nearly all actives have AC50 up to about 30 µM;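 also: compound exposure lasted 48 hours before the viability readout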). The note with it: CellTiter-Glo ATP luminescence.
A short description of test [7]: growth inhibition, single agents and combos, CRL2098, cell-based, BGB or cisplatin IC20 combos, synergistic combos for chromothripsis tumors (AID 1671454; in the data active = inhibition above about 80%;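 also: cells exposed for 96 h before readout; 0% = vehicle DMSO and 100% = killing by high DMSO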). As to conditions: CRL2098 osteosarcoma cells, drug combinations, stronger effect = higher value.
Test [8] is described as follows: growth inhibition, single agents and combos, HD-MB03, cell-based, BGB or cisplatin IC20 combos, synergistic combos for chromothripsis tumors (AID 1671455; in the data active = inhibition above about 83%;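 also: 0% = vehicle DMSO and 100% = high DMSO as cytotoxic control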). As to conditions: HD-MB03 medulloblastoma cells, stronger effect = higher value.
Test [9] can be described thus: growth inhibition, single agents and combos, UWB1.289, cell-based, BGB or cisplatin combos, synergistic combos for chromothripsis tumors (AID 1671456; in the data active = inhibition above about 80%;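 also: cells exposed to compound for four days; 0% = vehicle DMSO and 100% = killing by high DMSO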). As to conditions: UWB1.289 ovarian carcinoma cells, stronger effect = higher value.
Test [10] is described as follows: growth inhibition, single agents and combos, LFS_MB_2R, cell-based, cisplatin combos, synergistic combos for chromothripsis tumors (AID 1671457; in the data active = inhibition above about 80%;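 also: cells exposed to compound for four days before readout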). The note with it: LFS_MB_2R medulloblastoma cells, stronger effect = higher value.
A short description of test [11]: UWB1.289_BRCA1 ovarian cancer growth, cell-based, BGB or cisplatin combinations (AID 1671459; in the data active = inhibition above about 80%). The note with it: UWB1.289 BRCA1 ovarian carcinoma, drug combinations, stronger effect = higher value.
Test [12] is described as follows: drug combination toxicity in non-malignant astrocytes – cell-based, BGB or cisplatin IC20 combos, cytotoxicity control for chromothriptic childhood tumor combination screen (AID 1671460; in the data active = inhibition above about 80%;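 also: cells exposed to compounds for 96 hours before viability readout; 0% = vehicle and 100% = killing control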). The note with it: Human astrocytes, viability inhibition, drug combinations, at 0.5 µM, stronger effect = higher value.
The nature of test [13]: antimalarial activity against Dd2 strain (AID 2302;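 active = growth inhibition above 50% at the single 2 µM test dose, taken to imply half-maximal potency below 2 µM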;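 also: 0% = DMSO untreated growth and 100% = chloroquine plus artemisinin killed control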). As to conditions: P. falciparum Dd2 in RBCs, LDH growth readout, 72 h; at 2 µM; stronger effect = higher value.
Test [14] addresses L-lactate dehydrogenase (Plasmodium falciparum (isolate CDC / Honduras)) (UniProt Q27743). Nature of the test: PfLDH activity inhibition – cell lysate, 3D7 strain, counter-screen for P. falciparum growth inhibition project (AID 2304).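 Also: 0% = vehicle and 100% = reference inhibitor.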 As to conditions: P. falciparum 3D7 crude extract, LDH APAD/NBT absorbance; at 2 µM; stronger effect = higher value. (In general: Counterscreens check selectivity or assay interference.)

Test [15] is described as follows: inhibition of 3D7 malaria parasite growth – strain 3D7 (AID 2306).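 Also: 0% = DMSO wells and 100% = chloroquine plus artemisinin control wells.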 As to conditions: P. falciparum 3D7 erythrocytic growth, LDH absorbance, 72 h; at 2 µM; stronger effect = higher value.
Test [16] is described as follows: chitosan synthesis blockers in C. neoformans – flow cytometry, Cibacron Brilliant Red staining (AID 1347148).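 Also: compound exposure lasted three days at 37 degrees C.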 As to conditions: Cryptococcus neoformans chitosan, stronger effect = lower value; at 99.1 µM unless noted.

Values joined by “and” are separate entries in the source; they are usually repeats but may differ in a detail not shown here. Equal values may be shown once. Inconclusive results are not listed. Active and inactive are the calls of the source. Unless noted, no rule for the calls is given here.

Chain of ATP-dependent translocase ABCB1 (Homo sapiens) (P08183 whole entry, looked up): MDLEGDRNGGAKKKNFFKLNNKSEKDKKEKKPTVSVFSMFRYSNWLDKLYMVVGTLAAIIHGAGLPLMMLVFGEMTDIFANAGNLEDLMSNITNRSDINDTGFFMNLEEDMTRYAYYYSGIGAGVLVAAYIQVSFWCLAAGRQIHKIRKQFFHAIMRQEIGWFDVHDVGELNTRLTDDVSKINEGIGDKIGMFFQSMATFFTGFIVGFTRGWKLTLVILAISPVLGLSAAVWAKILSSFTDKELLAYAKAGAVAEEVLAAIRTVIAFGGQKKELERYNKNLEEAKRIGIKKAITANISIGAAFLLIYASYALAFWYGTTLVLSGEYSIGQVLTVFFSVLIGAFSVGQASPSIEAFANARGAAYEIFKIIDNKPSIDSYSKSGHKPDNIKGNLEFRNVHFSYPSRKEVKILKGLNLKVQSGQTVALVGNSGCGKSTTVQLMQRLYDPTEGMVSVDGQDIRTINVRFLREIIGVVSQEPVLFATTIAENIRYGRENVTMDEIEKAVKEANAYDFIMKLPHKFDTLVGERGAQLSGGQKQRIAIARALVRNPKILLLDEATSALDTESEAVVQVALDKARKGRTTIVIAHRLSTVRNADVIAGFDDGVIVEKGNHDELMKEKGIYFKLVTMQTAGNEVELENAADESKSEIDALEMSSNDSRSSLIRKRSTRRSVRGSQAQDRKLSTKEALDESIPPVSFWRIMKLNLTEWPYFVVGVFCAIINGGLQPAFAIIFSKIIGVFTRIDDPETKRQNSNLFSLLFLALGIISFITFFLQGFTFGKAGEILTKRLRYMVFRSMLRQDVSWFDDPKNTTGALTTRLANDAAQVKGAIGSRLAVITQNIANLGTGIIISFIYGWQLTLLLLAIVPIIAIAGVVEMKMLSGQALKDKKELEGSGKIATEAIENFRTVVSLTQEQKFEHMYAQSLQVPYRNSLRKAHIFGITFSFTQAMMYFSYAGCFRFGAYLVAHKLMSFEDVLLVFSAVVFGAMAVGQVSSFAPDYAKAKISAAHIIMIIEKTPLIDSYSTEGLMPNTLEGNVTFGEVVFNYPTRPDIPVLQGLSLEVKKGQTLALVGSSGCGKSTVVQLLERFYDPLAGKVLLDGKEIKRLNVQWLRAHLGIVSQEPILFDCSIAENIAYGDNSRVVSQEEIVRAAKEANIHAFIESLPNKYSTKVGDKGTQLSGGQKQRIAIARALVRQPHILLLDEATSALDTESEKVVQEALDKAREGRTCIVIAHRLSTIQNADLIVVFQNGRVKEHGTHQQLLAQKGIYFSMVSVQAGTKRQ
Chain of L-lactate dehydrogenase (Plasmodium falciparum (isolate CDC / Honduras)) (Q27743 whole entry, looked up): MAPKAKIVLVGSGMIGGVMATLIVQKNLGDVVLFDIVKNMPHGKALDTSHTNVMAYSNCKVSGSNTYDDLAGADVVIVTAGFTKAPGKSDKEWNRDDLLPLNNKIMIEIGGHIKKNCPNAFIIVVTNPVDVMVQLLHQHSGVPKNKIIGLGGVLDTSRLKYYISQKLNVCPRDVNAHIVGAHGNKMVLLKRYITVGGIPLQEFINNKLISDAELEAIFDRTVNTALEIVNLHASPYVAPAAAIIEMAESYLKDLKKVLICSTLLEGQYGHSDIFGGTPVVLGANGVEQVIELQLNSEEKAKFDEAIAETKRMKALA

For the compound `COc1ccccc1OCCNCC(O)COc1cccc2[nH]c3ccccc3c12` (stereo not drawn), the parasite load remaining in test [1] was 91.3% (inactive) and 56.7% (inactive) and 56.6% (inactive). In addition, in [2], the z-score is 1.06 (inactive). The remaining activity in test [3] was 112% (inactive).

For the compound `N[C@@H](Cc1cc(I)c(Oc2cc(I)c(O)c(I)c2)c(I)c1)C(=O)O`, the fluorescence slope change in test [4] was 62.7% (active). Besides, the compound was classed as inactive in test [5].

Turning to `OC(Cn1cncn1)(Cn1cncn1)c1ccc(F)cc1F`, the compound was called inactive in test [6] and in [5].

Turning to `CCN(Cc1ccncc1)C(=O)C(CO)c1ccccc1` (stereo not drawn), the fluorescence slope change in test [4] is 82.5% (active). In [3], the remaining activity was 104% (inactive).

On to `Oc1c(Cl)cc(Cl)c2cccnc12`, for which, in [1], the parasite load remaining is -2.47% (inactive) and 0.685% (inactive). The viability in [1] is 56.8% and 69.6%. For the same compound, the half-maximal activity concentration (AC50) in test [6] is 26.4 µM (active); in [5], 11.8 µM (active).

As to `CC1COc2c(N3CCN(C)CC3)c(F)cc3c(=O)c(C(=O)O)cn1c23` (stereo not drawn), in test [5], the outcome was inactive. The inhibition in [7] (at 0.5 µM) was -97.4% (inactive) and -9.66% (inactive) and -3.54% (inactive); in [7] (measured here: combination with BGB at IC20, at 0.5 µM) it was -84.4% and -20.4% and 15.5%; in [7] (measured here: combination with cisplatin at IC20, at 0.5 µM) it was -95.4% and 17.6% and 11.9%; in [8] (at 0.5 µM), -17.7% (inactive) and 0.8% (inactive) and 1.26% (inactive); in test [8] (measured here: combo with BGB at IC20, at 0.5 µM), -22% and -1.41% and -0.426%; in test [8] (measured here: combo with cisplatin at IC20, at 0.5 µM) it was -27.3% and 2.8% and -2.37%. Moreover, the inhibition was -7.78% (inactive) and 3.9% (inactive) and 3.09% (inactive) in [9] (at 0.5 µM); -28.7% and 4.48% and 2.71% in test [9] (measured here: inhibition with BGB combination, at 0.05 µM); -3.9% and 3.6% and -0.825% in [9] (measured here: inhibition with cisplatin combination, at 0.05 µM); -19.3% (inactive) and 6.15% (inactive) and -0.77% (inactive) in [10] (at 0.5 µM); -23.3% and -0.024% and 7.26% in test [10] (measured here: combination with cisplatin, at 0.5 µM); -88.9% and 5.83% and 8.15% in test [10] (measured here: combination with cisplatin, at 5 µM). Besides, the inhibition in [11] (BGB combination, concentration series, at 5 µM) is -49.7% and -1.75% and -2.9%; in test [11] (at 0.5 µM) it was -9.08% (inactive) and -0.86% (inactive) and 1.25% (inactive); in [11] (cisplatin combination, concentration series, at 5 µM), -6.84% and 7.33% and -3.71%; in test [12] it was -0.29% (inactive) and 4.48% (inactive) and 7.23% (inactive); in test [12] (measured here: combo with BGB IC20), 12.7% and 6.41% and 15%; in [12] (measured here: combo with cisplatin IC20), -18.7% and -2.95% and 15.1%.

For the compound `CN=C(NC#N)NCCSCc1nc[nH]c1C`, the remaining activity in test [3] was 118% (inactive).

As to `CC1(C)O[C@@H]2[C@@H](CO[C@@]3(COS(N)(=O)=O)OC(C)(C)O[C@@H]23)O1`, in test [1], the parasite load remaining is 169% (inactive) and 59.3% (inactive) and 91.8% (inactive); the viability is 90.1% and 108% and 69.4%. The z-score in test [2] is -1.38 (inactive). Further, in test [3], the remaining activity is 121% (inactive).

Take `CCCc1nc2c(C)cc(-c3nc4ccccc4n3C)cc2n1Cc1ccc(-c2ccccc2C(=O)O)cc1`: the z-score in [2] was -0.492 (inactive). Moreover, the result in test [6] and in test [5] was inactive.

As to `O=C(O)c1cc(=O)c2c(OCC(O)COc3cccc4oc(C(=O)O)cc(=O)c34)cccc2o1`, the compound was classed as inactive in test [6] and in test [5].

Take `CC(=O)CC(c1ccccc1)c1c(O)c2ccccc2oc1=O` (stereo not drawn): in test [1], the parasite load remaining is 43.1% (inactive) and 79.3% (inactive) and 42.7% (inactive); the viability was 95.3% and 65.5% and 98.1%. The compound was called inactive in [6].

As for `CCc1nc(N)nc(N)c1-c1ccc(Cl)cc1`, the growth inhibition in test [13] is 0% (inactive) and -1% (inactive); in [15], 94% (active) and 93% (active). In [14], the inhibition is -5% (inactive) and 5% (inactive).

As for `CC(C)NCC(O)c1cc(O)cc(O)c1` (stereo not drawn), the fluorescence slope change in test [4] was 14.9% (inactive).

As for `OCCN1CCN(CCCN2c3ccccc3Sc3ccc(Cl)cc32)CC1`, in [4], the fluorescence slope change is 181% (active).

On to `CN(C)CCOC(C)(c1ccccc1)c1ccccn1` (stereo not drawn), for which, in [2], the z-score is -0.0183 (inactive).

`Cc1nc2ccccn2c(=O)c1CCN1CCC(C(=O)c2ccc(F)cc2)CC1`: the z-score in test [2] was -1.94 (inactive).

Consider `O=C(CCCN1CC=C(n2c(=O)[nH]c3ccccc32)CC1)c1ccc(F)cc1`, for which the fluorescence slope change in test [4] was 53.4% (active). Also, the z-score in test [2] is 0.0538 (inactive).

As for `OC(CCN1CCCCC1)(c1ccccc1)C1CCCCC1` (stereo not drawn), the fluorescence slope change in test [4] is 66% (active).

For the compound `CC(=O)CCCCn1c(=O)c2c(ncn2C)n(C)c1=O`, the fluorescence slope change in test [4] was 121% (active). The z-score in test [2] is -0.728 (inactive).

On to `CC(N=C(NC#N)Nc1ccncc1)C(C)(C)C` (stereo not drawn), for which the fluorescence slope change in test [4] was 190% (active). Further, the z-score in test [2] is -0.52 (inactive). For the same compound, in test [16], the fold fluorescence was 3.41 [at 203.8 µM] (inactive).

With `Cc1ccc(S(=O)(=O)NC(=O)NN2CCCCCC2)cc1`, in [4], the fluorescence slope change was 5.1% (inactive). Also, the fold fluorescence in test [16] is 4.87 [at 160.6 µM] (inactive).

Regarding `CCCCNC(=O)NS(=O)(=O)c1ccc(C)cc1`, the fold fluorescence in test [16] was 3.24 [at 184.9 µM] (inactive).

For `NCC(=O)CCC(=O)O`, in test [1], the parasite load remaining is 63.7% (inactive) and 161% (inactive) and 53.4% (inactive); the viability is 95.6% and 83.2% and 165%.

For the compound `CN(C)CCC[C@@]1(c2ccc(F)cc2)OCc2cc(C#N)ccc21`, in test [1], the parasite load remaining was 78.9% (inactive) and 44.8% (inactive); the viability is 63.5% and 102%. The z-score in test [2] was 0.314 (inactive).

Regarding `CCN(CC)CCNC(=O)c1ccc(N)cc1`, in [16], the fold fluorescence was 4.18 [at 212.5 µM] (inactive).

For the compound `CCCNC(=O)NS(=O)(=O)c1ccc(Cl)cc1`, the fluorescence slope change in [4] is 6.6% (inactive).

Regarding `CCCCC1=NC2(CCCC2)C(=O)N1Cc1ccc(-c2ccccc2-c2nn[nH]n2)cc1`, in test [1], the parasite load remaining is 50.9% (inactive) and 54.9% (inactive) and 98.2% (inactive); the viability was 86.5% and 93.9% and 73.1%. Further, the z-score in test [2] is 0.146 (inactive).

As a reminder, the remaining activity is the signal under treatment as a percentage of the control signal. The viability is a read-out of living cells in per cent, often relative to untreated cells. As usually defined, the AC50 is the concentration giving half of the maximal activity seen. By inhibition is commonly meant the relative decrease from the control value, in per cent.
